Test results: PubChem BioAssay (NCATS)
Records with an inconclusive call do not appear. Activity calls are given as the source filed them. Calls come from the whole dose curve; as a rule, active = well fitted cell-killing curve with a large enough effect; inconclusive = small, poorly fitted or top-dose-only effect, or effect the other way; inactive = no such curve, though single readings can be large or run the other way.

How the values were obtained:
[1] = Quantitative High-Throughput drug screen in 47 multiple myeloma cell lines against the NCATS MIPE library collection: OCIMY1_PLB cell viability assay (AID 1918979); note: nearly all actives have a fitted effect of over 35% in size; note: potency is the fitted concentration of half-maximal effect; for viability: series mostly up to about 46 µM
Method in brief: (§1)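 qHTS format: cells plated (500/well), pin-dosed with MIPE 4.0 compounds, kept 48 h at 37 °C. Readout was CellTiter-Glo luminescence, median RLU.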

[2] = Quantitative High-Throughput drug screen in 47 multiple myeloma cell lines against the NCATS MIPE library collection: MM1S_ATCC cell viability assay (AID 1918980); note: nearly all actives have a fitted effect of over 45% in size; note: potency is the fitted concentration of half-maximal effect
Method in brief: as §1

[3] = Quantitative High-Throughput drug screen in 47 multiple myeloma cell lines against the NCATS MIPE library collection: MM1R_ATCC cell viability assay (AID 1918981); note: nearly all actives have a fitted effect of over 35% in size; note: potency is the fitted concentration of half-maximal effect
Method in brief: as §1

[4] = Quantitative High-Throughput drug screen in 47 multiple myeloma cell lines against the NCATS MIPE library collection: LP1_DSMZ cell viability assay (AID 1918982); note: nearly all actives have a fitted effect of over 35% in size; note: potency is the fitted concentration of half-maximal effect
Method in brief: as §1

[5] = Quantitative High-Throughput drug screen in 47 multiple myeloma cell lines against the NCATS MIPE library collection: KMS28PE_JCRB cell viability assay (AID 1918983); note: nearly all actives have a fitted effect of over 35% in size; note: potency is the fitted concentration of half-maximal effect
Method in brief: as §1

[6] = Quantitative High-Throughput drug screen in 47 multiple myeloma cell lines against the NCATS MIPE library collection: OCIMY7_PLB cell viability assay (AID 1918987); note: nearly all actives have a fitted effect of over 65% in size; note: potency is the fitted concentration of half-maximal effect
Method in brief: as §1

[7] = Quantitative High-Throughput drug screen in 47 multiple myeloma cell lines against the NCATS MIPE library collection: OPM1_PLB cell viability assay (AID 1918989); note: nearly all actives have a fitted effect of over 40% in size; note: potency is the fitted concentration of half-maximal effect
Method in brief: as §1

[8] = Quantitative High-Throughput drug screen in 47 multiple myeloma cell lines against the NCATS MIPE library collection: SKMM1_PLB cell viability assay (AID 1919863); details: SKMM1 myeloma viability, CellTiter-Glo ATP, 48 h; viability: hits give low values; note: nearly all actives have a fitted effect of over 35% in size; note: potency is the fitted concentration of half-maximal effect; for viability: series mostly up to about 46 µM
Method in brief: as §1

[9] = Quantitative High-Throughput drug screen in 47 multiple myeloma cell lines against the NCATS MIPE library collection: U266_ATCC cell viability assay (AID 1919864); note: nearly all actives have a fitted effect of over 35% in size; note: potency is the fitted concentration of half-maximal effect
Method in brief: as §1

[10] = Quantitative High-Throughput drug screen in 47 multiple myeloma cell lines against the NCATS MIPE library collection: XG1_PLB cell viability assay (AID 1919866); note: nearly all actives have a fitted effect of over 35% in size; note: potency is the fitted concentration of half-maximal effect
Method in brief: as §1

[11] = Quantitative High-Throughput drug screen in 47 multiple myeloma cell lines against the NCATS MIPE library collection: UTMC2_PLB cell viability assay (AID 1919868); note: nearly all actives have a fitted effect of over 55% in size; note: potency is the fitted concentration of half-maximal effect
Method in brief: as §1

[12] = Quantitative High-Throughput drug screen in 47 multiple myeloma cell lines against the NCATS MIPE library collection: PE2_PLB cell viability assay (AID 1919869); note: nearly all actives have a fitted effect of over 35% in size; note: potency is the fitted concentration of half-maximal effect
Method in brief: as §1

[13] = Quantitative High-Throughput drug screen in 47 multiple myeloma cell lines against the NCATS MIPE library collection: RPMI8226_ATCC cell viability assay (AID 1919871); note: nearly all actives have a fitted effect of over 30% in size; note: potency is the fitted concentration of half-maximal effect
Method in brief: as §1

[14] = Quantitative High-Throughput drug screen in 47 multiple myeloma cell lines against the NCATS MIPE library collection: OPM2_DSMZ cell viability assay (AID 1919872); note: nearly all actives have a fitted effect of over 30% in size; note: potency is the fitted concentration of half-maximal effect
Method in brief: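 CellTiter-Glo luminescence (ATP) after 48 h compound exposure, 37C/5% CO2; 500 cells/well; MIPE 4.0 approved/investigational drugs pinned in; DMSO = 100%, media only = 0% viability.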

[15] = Quantitative High-Throughput drug screen in 47 multiple myeloma cell lines against the NCATS MIPE library collection: L363_DSMZ cell viability assay (AID 1918984); note: nearly all actives have a fitted effect of over 40% in size
Method in brief: as §1

[16] = Quantitative High-Throughput drug screen in 47 multiple myeloma cell lines against the NCATS MIPE library collection: KMS34_JCRB cell viability assay (AID 1918985); note: nearly all actives have a fitted effect of over 40% in size; note: potency is the fitted concentration of half-maximal effect
Method in brief: as §1

[17] = Quantitative High-Throughput drug screen in 47 multiple myeloma cell lines against the NCATS MIPE library collection: OCIMY5_PLB cell viability assay (AID 1918988); note: potency is the fitted concentration of half-maximal effect; nearly all actives have a fitted effect of over 65% in size
Method in brief: as §1

[18] = Quantitative High-Throughput drug screen in 47 multiple myeloma cell lines against the NCATS MIPE library collection: XG6_PLB cell viability assay (AID 1919865); note: nearly all actives have a fitted effect of over 40% in size; note: potency is the fitted concentration of half-maximal effect
Method in brief: as §1

[19] = Quantitative High-Throughput drug screen in 47 multiple myeloma cell lines against the NCATS MIPE library collection: PCM6_Riken cell viability assay (AID 1919870); note: nearly all actives have a fitted effect of over 30% in size; note: potency is the fitted concentration of half-maximal effect
Method in brief: as §1

[20] = Quantitative High-Throughput drug screen in 47 multiple myeloma cell lines against the NCATS MIPE library collection: VP6_DJ cell viability assay (AID 1919867); note: nearly all actives have a fitted effect of over 40% in size; note: potency is the fitted concentration of half-maximal effect
Method in brief: as §1

CC(C)(Oc1ccc(C2CC2(Cl)Cl)cc1)C(=O)O (stereo not given)
active: Potency [2] 9.59 µM | Potency [3] 48.1 µM
inactive: Potency [1] | Potency [4] | Potency [5] | Potency [6] | Potency [7] | viability [8] 131% | Potency [9] | Potency [10] | Potency [11] | Potency [12] | Potency [13] | Potency [14]

Cc1ccc(-c2cc(C(F)(F)F)nn2-c2ccc(S(N)(=O)=O)cc2)cc1
active: Potency [2] 20.9 µM | Potency [3] 8.33 µM | Potency [16] 1.32 µM | Potency [6] 20.9 µM | Potency [17] 20.9 µM
inactive: Potency [1] | Potency [15] | Potency [12] | Potency [14]

CC[N+](CC)(CC)CCOc1cccc(OCC[N+](CC)(CC)CC)c1OCC[N+](CC)(CC)CC
inactive: Potency [1] | Potency [2] | Potency [3] | Potency [4] | Potency [5] | Potency [16] | Potency [6] | Potency [7] | viability [8] 112% | Potency [9] | Potency [18] | Potency [10] | Potency [11] | Potency [12] | Potency [19] | Potency [13]
active: Potency [14] 0.118 µM

CC(C(=O)O)c1cccc(C(=O)c2ccccc2)c1 (stereo not given)
inactive: Potency [1] | Potency [4] | Potency [5] | Potency [16] | Potency [6] | viability [8] 106% | Potency [9] | Potency [13] | Potency [14]
active: Potency [2] 2.96 µM | Potency [3] 23.5 µM | Potency [18] 13.2 µM | Potency [10] 14.8 µM | Potency [20] 14.8 µM | Potency [12] 23.5 µM | Potency [19] 16.6 µM

Cn1c(=O)c2c(ncn2C)n(C)c1=O
inactive: Potency [1] | Potency [2] | Potency [3] | Potency [4] | Potency [5] | Potency [15] | Potency [16] | Potency [9] | Potency [18] | Potency [10] | Potency [20] | Potency [11] | Potency [12] | Potency [19] | Potency [13] | Potency [14]

Cn1cnc2c1c(=O)[nH]c(=O)n2C
active: Potency [1] 23.5 µM | Potency [2] 29.6 µM | Potency [3] 18.7 µM | Potency [4] 16.6 µM | Potency [5] 18.7 µM | Potency [16] 16.6 µM | Potency [6] 5.9 µM | Potency [7] 10.5 µM | Potency [8] 20.9 µM | Potency [9] 23.5 µM | Potency [18] 16.6 µM | Potency [10] 14.8 µM | Potency [11] 14.8 µM | Potency [12] 9.35 µM | Potency [19] 16.6 µM | Potency [13] 20.9 µM | Potency [14] 20.9 µM

CN1C2CCC1CC(OC(=O)C(CO)c1ccccc1)C2 (stereo not given)
inactive: Potency [1] | Potency [3] | Potency [4] | Potency [5] | Potency [6] | Potency [7] | Potency [18] | Potency [10] | Potency [11] | Potency [12] | Potency [19] | Potency [13] | Potency [14]

CCOC(=O)Nc1ccc(NCc2ccc(F)cc2)nc1N
active: Potency [2] 23.5 µM | Potency [18] 14.8 µM
inactive: Potency [1] | Potency [4] | Potency [5] | Potency [7] | viability [8] 134% | Potency [9] | Potency [10] | Potency [11] | Potency [13] | Potency [14]

COc1ccc(C2CNC(=O)C2)cc1OC1CCCC1 (stereo not given)
inactive: Potency [1] | Potency [3] | Potency [4] | Potency [5] | Potency [7] | Potency [9] | Potency [12] | Potency [13] | Potency [14]
active: Potency [18] 20.9 µM | Potency [20] 14.8 µM

C[C@](N)(Cc1ccc(O)c(O)c1)C(=O)O
active: Potency [1] 16.6 µM | Potency [3] 20.9 µM | Potency [9] 18.7 µM | Potency [14] 7.43 µM
inactive: Potency [10] | Potency [11] | Potency [19]

CN1CCN2c3ccccc3Cc3ccccc3C2C1 (stereo not given)
inactive: Potency [11]
active: Potency [1] 16.6 µM | Potency [2] 13.2 µM | Potency [6] 18.7 µM | Potency [7] 16.6 µM | Potency [18] 10.5 µM | Potency [10] 18.7 µM | Potency [20] 3.72 µM

CN(C)c1nc(N(C)C)nc(N(C)C)n1
inactive: Potency [1] | Potency [3] | Potency [4] | Potency [16] | Potency [7] | Potency [10] | Potency [11] | Potency [12] | Potency [14]
active: Potency [5] 23.5 µM

CC1COc2c(N3CCN(C)CC3)c(F)cc3c(=O)c(C(=O)O)cn1c23 (stereo not given)
inactive: Potency [1] | Potency [3] | Potency [4] | Potency [5] | Potency [16] | Potency [6] | Potency [7] | viability [8] 135% | Potency [9] | Potency [10] | Potency [20] | Potency [13] | Potency [14]

N[C@@H](Cc1c[nH]c2ccc(O)cc12)C(=O)O
active: Potency [20] 16.6 µM | Potency [13] 1.05 µM
inactive: Potency [1] | Potency [3] | Potency [4] | Potency [16] | Potency [6] | Potency [7] | viability [8] 109% | Potency [10] | Potency [14]

Nc1c2c(nc3ccccc13)CCCC2
inactive: Potency [1] | Potency [4] | Potency [6] | Potency [7] | Potency [18] | Potency [10] | Potency [12] | Potency [19]
active: Potency [2] 11.8 µM | Potency [5] 14.8 µM | Potency [13] 1.32 µM

O=C1Cc2cc(CCN3CCN(c4nsc5ccccc45)CC3)c(Cl)cc2N1
active: Potency [1] 20.9 µM | Potency [3] 20.9 µM | Potency [16] 20.9 µM | Potency [18] 23.5 µM | Potency [10] 23.5 µM | Potency [20] 16.6 µM | Potency [11] 20.9 µM | Potency [12] 18.7 µM | Potency [19] 18.7 µM | Potency [13] 20.9 µM
